In ChEMBL document CHEMBL1201862, “PubChem BioAssay data set” (2004):
About 2,100 (0.53%) of roughly 400,000 compounds were called active. About 14% were inconclusive and are not listed. No rule for the calls is given here. The full list was thinned out, with actives kept by preference.

biological target: Ataxin-2 (Homo sapiens) (UniProt Q99700); assay: qHTS for Inhibitors of ATXN expression.; format: functional
Sequence (Q99700 whole entry): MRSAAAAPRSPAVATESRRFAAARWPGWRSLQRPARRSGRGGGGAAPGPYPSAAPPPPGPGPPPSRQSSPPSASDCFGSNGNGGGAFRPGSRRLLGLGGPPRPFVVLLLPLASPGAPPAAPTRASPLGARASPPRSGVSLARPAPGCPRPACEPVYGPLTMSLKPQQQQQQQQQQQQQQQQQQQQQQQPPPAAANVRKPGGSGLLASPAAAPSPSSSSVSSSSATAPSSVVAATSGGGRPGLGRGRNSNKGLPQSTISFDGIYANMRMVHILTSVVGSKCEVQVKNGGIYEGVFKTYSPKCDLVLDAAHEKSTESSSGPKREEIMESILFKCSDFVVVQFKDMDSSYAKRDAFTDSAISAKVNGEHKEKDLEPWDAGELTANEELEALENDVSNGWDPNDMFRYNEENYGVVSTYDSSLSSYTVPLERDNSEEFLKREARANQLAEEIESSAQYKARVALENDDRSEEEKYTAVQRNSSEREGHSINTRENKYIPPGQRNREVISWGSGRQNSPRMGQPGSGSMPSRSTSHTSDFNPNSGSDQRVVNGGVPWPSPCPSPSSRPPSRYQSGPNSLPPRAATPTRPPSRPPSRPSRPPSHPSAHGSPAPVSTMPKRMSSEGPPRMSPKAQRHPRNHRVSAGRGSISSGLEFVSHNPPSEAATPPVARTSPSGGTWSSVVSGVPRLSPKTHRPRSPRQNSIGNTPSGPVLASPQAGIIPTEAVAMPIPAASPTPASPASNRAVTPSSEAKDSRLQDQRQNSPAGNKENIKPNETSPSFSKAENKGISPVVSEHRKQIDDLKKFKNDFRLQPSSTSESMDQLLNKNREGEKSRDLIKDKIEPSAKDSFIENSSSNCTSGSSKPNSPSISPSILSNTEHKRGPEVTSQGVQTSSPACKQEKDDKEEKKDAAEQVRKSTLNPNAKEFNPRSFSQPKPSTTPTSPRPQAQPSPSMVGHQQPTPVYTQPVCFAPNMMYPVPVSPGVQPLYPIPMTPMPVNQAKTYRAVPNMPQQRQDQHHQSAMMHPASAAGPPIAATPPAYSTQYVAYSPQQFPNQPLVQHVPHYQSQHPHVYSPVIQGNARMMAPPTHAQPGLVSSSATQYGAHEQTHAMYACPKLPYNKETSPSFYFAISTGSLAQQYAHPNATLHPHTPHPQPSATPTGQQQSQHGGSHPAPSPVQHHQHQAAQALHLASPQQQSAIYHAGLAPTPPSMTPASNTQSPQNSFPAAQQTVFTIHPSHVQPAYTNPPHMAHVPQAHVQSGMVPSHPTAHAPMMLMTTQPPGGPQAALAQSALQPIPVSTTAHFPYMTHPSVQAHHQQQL

| SMILES | Potency |
| --- | --- |
| O=C(CN1C(=O)c2ccc([N+](=O)[O-])cc2C1=O)NCc1ccco1 | inactive |
| CC(C)C[C@H]1CN=C(Nc2ccccc2)N1CCCC1CCCCC1 | 22.4 µM (active) |
| COc1cc(/C=N/Nc2ccccn2)cc(OC)c1O | inactive |
| CCCn1c(CNC(=O)c2cccs2)nc2ccccc21 | inactive |
| Cc1nc2ccc(NC(S)=NC3CCCCC3)cc2nc1C | inactive |
| c1ccc(CN2CCC(Nc3nc(-c4cccs4)nc4ccccc34)CC2)cc1 | 31.6 µM (active) |
| C=C1C(=O)[C@]23C[C@H]1CCC2[C@@]1(C)C(C[C@@H]3O)[C@](C)(C(=O)OC)CC[C@@H]1O (stereo partly drawn) | 35.5 µM (active) |
| CC(C)N1CCN(Cc2ccc(C#CCCO)cc2)CC1CCO (stereo not drawn) | inactive |
| O=S(=O)(c1ccccc1)c1ccc(N2CCCCCC2)cc1 | inactive |
| Cc1nc(N)c(Br)c(C)c1Br | inactive |
| O=c1oc2c3c4c(cc2c2c1CCC2)OCCN4CCC3 | inactive |
| Cc1c(C(=O)c2cccc([N+](=O)[O-])c2)c2ccccn2c1CCC#N | inactive |
| CCCn1c(=N)n(CC(=O)c2ccc([N+](=O)[O-])cc2)c2ccccc21 | inactive |
| Cc1ccccc1NC(=O)c1nc(S(C)(=O)=O)ncc1Cl | inactive |
| O=C(Nc1ccccc1)c1nsnc1C(=O)Nc1ccccc1 | inactive |
| CCOc1nc2cnccc2n(CC(=O)Nc2ccc(C)c(C)c2)c1=O | inactive |
| O=C(COc1ccc([N+](=O)[O-])cc1)N(C1CCCCC1)C1CCS(=O)(=O)C1 (stereo not drawn) | inactive |
| O=C1c2cccc(NCCCNCCO)c2C(=O)c2cccc(NCCCNCCO)c21 | 15 µM (active) |
| CC12CCC(=O)N1C(C(=O)N1CCN(S(=O)(=O)c3ccc(Br)cc3Cl)CC1)CS2 (stereo not drawn) | inactive |
| Cc1ccc(Nc2nc(-c3ccccc3)cs2)nc1 | inactive |
| Cc1cccc(C2=NN(c3ccc(Br)cc3)[C@@H](C(=O)N3CCOC3=O)[C@@H]2c2ccc(Cl)cc2)c1 | inactive |
| CCOCCCNC(=O)c1ccc2nc(-c3ccc(OC)c(OC)c3)c(-c3ccc(OC)c(OC)c3)nc2c1 | inactive |
| Cc1ccc2c(Cl)cc(Cl)c(OCC(=O)NC(C)(C)C)c2n1 | inactive |
| Cc1ccc(CNCc2c(C(=O)O)n(Cc3ccc(C)cc3)c3cc(C)ccc23)cc1 | 22.4 µM (active) |
| Fc1cccc(Cc2c(-c3ccco3)nc3ccc(Br)cn23)c1 | 39.8 µM (active) |

| SMILES | Potency |
| --- | --- |
| O=C(NNC(=O)c1ccc(Cl)cc1Cl)c1cnccn1 | inactive |
| Cc1ccnc2c1ccc1c(C)ccnc12 | 5.32 µM (active) |
| COc1ccccc1Cc1c(-c2cccc(Cl)c2)nc2ccc(C)cn12 | 22.4 µM (active) |
| O=C(CC1Sc2ccccc2NC1=O)OCc1cc(=O)oc2cc(O)ccc12 (stereo not drawn) | inactive |
| COc1ccc(CCNC(=O)CN(c2ccccc2)S(C)(=O)=O)cc1 | inactive |
| CCCN(CCC)S(=O)(=O)c1ccc(C(=O)Nc2sc3c(c2C(=O)OC)CCN(CC)C3)cc1 | inactive |
| Cc1cc(C)c(C(CC(=O)c2cccs2)C(C#N)C#N)c(C)c1 (stereo not drawn) | 31.6 µM (active) |
| Nc1cccc2c1C(=O)N(C(=O)c1ccc(Cl)c(S(=O)(=O)N3CCCCCC3)c1)C2=O | inactive |
| CCCCn1c(=O)[nH]c2nc3cc(N)ccc3nc2c1=O | inactive |
| COc1cccc(NC(=O)Cn2cc(C(=O)C3CCCCC3)c3ccccc32)c1 | 39.8 µM (active) |
| C#CCOCCOCCOCCNc1nc(N2CCOCC2)nc(N2CCN(C(=O)[C@H]([C@@H](C)CC)n3cc([C@@H](N)Cc4ccc(O)cc4)nn3)CC2)n1 | 35.5 µM (active) |
| Nc1c(C(=O)Nc2ccc(S(=O)(=O)N3CCCC3)cc2)sc2nc3ccc(OC(F)(F)F)cc3cc12 | 4.47 µM (active) |
| Cc1cc(C2(c3ccc(O)c(C)c3)C(=O)N(C)c3ccc(Br)cc32)ccc1O | 44.7 µM (active) |
| COCCCn1c(=N)c(C(=O)NCC2CCCO2)cc2c(=O)n3cccc(C)c3nc21 (stereo not drawn) | inactive |
| COc1ccc(N2CCN(c3cc(C)c4cccc(C)c4n3)CC2)cc1 | inactive |
| COc1ccc(CNc2cc(C)nc3ccc(OC)cc23)cc1 | inactive |
| COC(=O)c1scc(C)c1NC(=O)CSc1ccc(Cl)cc1 | inactive |
| CCN(CC(=O)Nc1ccccc1OC)C(=O)c1ccccc1Sc1ccccc1C#N | inactive |
| O=C(c1nnsc1[S+]([O-])c1ccc(Cl)cc1)N1CCOCC1 (stereo not drawn) | 20 µM (active) |
| O=C(OCc1nc(O)c2c(-c3ccccc3)csc2n1)c1cc(Cl)ccc1[N+](=O)[O-] | inactive |
| CCCCc1c(-c2ccc(Cl)cc2)ncn1CCc1ccccc1OC | 39.8 µM (active) |
| COc1ccc(NC(=O)CSc2nnc(C)n2C2CC2)cc1S(=O)(=O)N1CCOCC1 | inactive |
| CCn1c(=N)c(C(=O)NC)cc2c(=O)n3cccc(C)c3nc21 | inactive |
| COc1ccc(/C=C/C(=O)Nc2ccc(Cl)c(Cl)c2)cc1OC | 31.6 µM (active) |
| C[C@H]1C(c2ccc(F)cc2)=NN(c2ccccc2)[C@@H]1CO | inactive |

| SMILES | Potency |
| --- | --- |
| N#Cc1ccccc1S(=O)(=O)N1CCN(C(=O)CCC2CCCC2)CC1 | inactive |
| Cc1cccc(C(=O)NCC(=O)OCC(=O)N2CCc3ccccc32)c1 | inactive |
| COCCN=C(NS(=O)(=O)c1cccs1)c1ccccc1Cl | inactive |
| CCCn1c(=N)c(C(=O)NCc2cccnc2)cc2c(=O)n3cccc(C)c3nc21 | inactive |
| CCOc1ccc2[nH]c3ccc4nonc4c3c2c1 | inactive |
| CCOc1cc(C(=O)NC2=NCCS2)cc(OCC)c1OCC | inactive |
| O=C(Nc1cc[n+](-c2nc3ccccc3nc2[N-]S(=O)(=O)c2ccccc2)cc1)c1cccs1 | inactive |
| NCC12CC3CC(C1)CC(c1ccc(Cl)cc1)(C3)C2 | 44.7 µM (active) |
| Cc1cc(O)cc2c1C(=O)/C(=C/c1ccco1)O2 | inactive |
| CCS(=O)(=O)c1ccc2oc(SCC(=O)NCCc3ccccc3)nc2c1 | inactive |
| N#CCCN(C(=O)CCl)c1cccc(Cl)c1 | 8.91 µM (active) |
| C/C(=N\OCC(=O)Nc1ccccc1C(=O)O)c1cccs1 | inactive |
| COc1cccc2c1c(NC(=O)c1cc(C)on1)nn2C | inactive |
| CN1CCN(CCOCCOc2c(Cl)cc(Cl)cc2Cl)CC1 | inactive |
| Cc1ccc2sc(N(CCCN(C)C)C(=O)c3ccc(S(=O)(=O)N(C)Cc4ccccc4)cc3)nc2c1C | 31.6 µM (active) |
| Cc1cccc(C)c1OCC(O)CN1CCC(CN2C(=O)c3cccc4cccc(c34)C2=O)CC1 (stereo not drawn) | 25.1 µM (active) |
| Cc1nnc(N2CCCC(C(=O)NCCN(C)C)C2)c2nn(-c3ccccc3)c(C)c12 (stereo not drawn) | 44.7 µM (active) |
| N#Cc1c(N)n(CCc2ccc(F)cc2)c2nc3ccccc3nc12 | inactive |
| COc1ccc(Cc2noc(CN(C)CCN3CCc4ccccc4C3)n2)cc1OC | inactive |
| COc1ccc(C(=O)N/N=C/c2sc3ccccc3c2O)cc1 | inactive |
| Cc1cc(C)c2cc3c(N)c(C(=O)N4CCc5ccccc5C4)sc3nc2c1 | inactive |
| O=S(=O)(c1ccc(Cl)c(C(F)(F)F)c1)N1CCN(c2ccccn2)CC1 | inactive |
| CCOC(=O)CC(NC(=O)CCc1c(C)nc2c(-c3ccccc3)c(C)nn2c1C)c1ccc(OC(C)C)cc1 (stereo not drawn) | 39.8 µM (active) |
| COC(=O)/C=C\C(=O)Nc1cccc([N+](=O)[O-])c1 | 31.6 µM (active) |
| CCN(c1ccc(N/C=C2/C(=O)N(Cc3ccc(OC)cc3)C(=O)c3ccccc32)cc1)C(C)C | inactive |

| SMILES | Potency |
| --- | --- |
| CCOC(=O)[C@]12CCCC=C1N(Cc1ccc(Cl)cc1Cl)C(=O)[C@H](CC(=O)NCc1ccc(OC)c(OC)c1)C2 | 39.8 µM (active) |
| CN(C)/C=C1\C=C2C(=O)c3ccccc3N2C1=O | inactive |
| CC(CCc1ccco1)NC(=O)Cn1ncc2c(=O)oc3ccccc3c21 (stereo not drawn) | inactive |
| COc1ccccc1C1CCCN1Cc1nc(-c2ccc(C)s2)oc1C (stereo not drawn) | inactive |
| CCN(CC)c1ccc2cc(-c3nc(-c4ccc(OC)cc4)cs3)c(=O)oc2c1 | inactive |
| O=C(Nc1ccc2c(c1)OCCO2)c1cccc2nc3ccccc3nc12 | 35.5 µM (active) |
| CC(C)OC(=O)CSc1nc(Cc2ccccc2)nc2ccccc12 | inactive |
| CCN(CC)c1ccc(C(=O)N/N=C/c2ccc(N3CCOCC3)cc2)cc1 | inactive |
| NC(Cc1ccccc1)c1csc(Nc2nncc3ccccc23)n1 (stereo not drawn) | inactive |
| CCOC(=O)c1cnc2ccc(C)cc2c1N(C)Cc1ccccc1 | inactive |
| O=C(NN/C=C1\C(=O)N(c2ccccc2Cl)C(=O)c2ccccc21)c1cccnc1 | inactive |
| COc1ccc(Nc2ccc3c(c2)=NC2(CCCCC2)[N+]=3[O-])cc1 | 20 µM (active) |
| O=C(N/N=C/c1c(O)ccc2ccccc12)c1[nH]ncc1Br | inactive |
| CCOc1ccc2nc(NCCNC(=O)CC)c(C#N)cc2c1 | inactive |
| O=C(COC(=O)c1ccccc1C(=O)c1ccc(Cl)c([N+](=O)[O-])c1)NC1CCCCCC1 | 35.5 µM (active) |
| COc1ccc(/C=N/NC(=O)c2c(C)nc3ccc(Cl)cn23)cc1OC | inactive |
| CCc1ccc(C2=CC(c3cc(Br)ccc3F)n3ncnc3N2)cc1 (stereo not drawn) | inactive |
| CCOc1ccc2nc3cc(N=Nc4ccc(N)nc4N)ccc3c(N)c2c1 | 10.6 µM (active) |
| Cc1cc(C)cc(NC(=O)C2CCCN(C(=O)c3cnn(-c4ccccc4)c3-n3cccc3)C2)c1 (stereo not drawn) | 20 µM (active) |
| O=C(NCc1ccncc1)c1ccc(NS(=O)(=O)c2ccc(F)cc2)cc1 | inactive |
| O=C(CSc1nnc(O)nc1O)N/N=C/C=C/c1ccccc1 | inactive |
| COc1c2c(c(OC)c3c1c(=O)c1ccccc1n3C)OCO2 | inactive |
| COCCCn1c(=N)c(C(=O)NCC2CCCO2)cc2c(=O)n3cc(C)ccc3nc21 (stereo not drawn) | inactive |
